# According to the supplement of paper PMC3334620:
# Over roughly 33,000 sequences, “E-score (-0.5 to 0.5)” has its median near -0.01; the highest 2% begin near 0.26. This excerpt belongs to a sample that is enriched for the highest values.
# Biological target: Ste12 (UniProt P13574)
# Assay: PBM E-score (8-mer binding enrichment) (E-score (-0.5 to 0.5)); higher = stronger / more preferred TF binding
# Settings: protein concentration: 200 nM; construct: GST-DNA-binding domain
# Experimental: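 Universal 'all 10-mer' protein binding microarrays (Agilent AMADID 015681) probed with GST-tagged S. cerevisiae TFs (full-length or DBD) made by in vitro transcription/translation (PURExpress), about 100-200 nM. Bound TF was detected with fluorescent anti-GST. Each ungapped 8-mer (which stands for itself and its reverse complement) is scored by the PBM enrichment score (E-score), a modified Wilcoxon-Mann-Whitney statistic from -0.5 to +0.5, computed with the Universal PBM Analysis Suite. Scale: above 0.35 generally sequence-specific binding.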
# Chain of UniProt P13574 (P13574 whole entry): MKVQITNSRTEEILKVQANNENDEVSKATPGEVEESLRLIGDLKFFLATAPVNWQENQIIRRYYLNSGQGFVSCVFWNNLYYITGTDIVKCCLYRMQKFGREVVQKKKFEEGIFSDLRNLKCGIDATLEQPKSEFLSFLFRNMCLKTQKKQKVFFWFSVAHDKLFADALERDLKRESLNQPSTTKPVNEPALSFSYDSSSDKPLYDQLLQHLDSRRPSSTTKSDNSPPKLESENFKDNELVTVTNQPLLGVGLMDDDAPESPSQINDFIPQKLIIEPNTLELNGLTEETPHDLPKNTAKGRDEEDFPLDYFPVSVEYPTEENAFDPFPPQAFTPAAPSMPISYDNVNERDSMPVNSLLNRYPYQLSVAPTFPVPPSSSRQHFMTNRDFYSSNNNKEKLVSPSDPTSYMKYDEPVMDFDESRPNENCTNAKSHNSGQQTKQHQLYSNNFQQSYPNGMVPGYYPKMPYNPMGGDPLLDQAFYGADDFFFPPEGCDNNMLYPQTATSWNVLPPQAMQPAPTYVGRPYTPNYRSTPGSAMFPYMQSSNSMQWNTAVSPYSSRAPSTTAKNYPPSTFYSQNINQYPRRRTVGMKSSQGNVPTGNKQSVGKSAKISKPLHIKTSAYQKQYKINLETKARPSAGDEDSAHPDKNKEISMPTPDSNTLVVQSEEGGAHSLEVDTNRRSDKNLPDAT
row,Sequence,PBM E-score
1,GATCGATA,0.0823
2,ACAATTTA,0.163
3,AAAAGTAT,0.178
4,ACCAGTTC,0.0206
5,CGCCGCAG,0.0202
6,GGTTCAAA,0.195
7,TATTTACA,0.101
8,TGGCATAA,0.307
9,CGTGCGTA,-0.0557
10,GGACATAA,0.0357
11,TACAAATA,0.218
12,ACAACTGA,0.293
13,ACCGTTTA,0.059
14,TCTTACAA,0.0356
15,CTTGTTCA,-0.105
16,AAGAGCTC,-0.0902
17,AATGAATC,0.16
18,TTAAATAA,0.249
19,CGTAACAG,0.205
20,GTCGCTTA,-0.193
21,CTCCCATA,-0.0685
22,CCCATAGA,-0.143
23,CAAACATC,0.192
24,CGCAAACA,0.053
25,CGCCAATA,0.036

row,Sequence,PBM E-score
1,GAAACAGA,0.287
2,ATTAATCA,0.145
3,ACATCGAA,0.0463
4,GTTTATTA,0.304
5,AACCCCCG,-0.133
6,CATTCATC,0.125
7,ACAATCCG,-0.0367
8,GCGCCCCA,0.056
9,AAATAATA,0.257
10,ATAATTAT,0.195
11,AGAAAGGA,-0.0699
12,ACCAACAT,0.125
13,AACAATTA,0.297
14,GCCGAACC,0.0313
15,TCGGCCGA,0.0948
16,ATAGAAAC,0.189
17,TGATGCAA,0.137
18,AACAGTAT,0.108
19,TGTTTGAA,0.378
20,GTTAATAA,0.0895
21,TGATAAAA,0.266
22,AAAACATA,0.208
23,TCCTGAAA,0.25
24,CTGTGGTA,-0.0102
25,GGTTTACA,-0.0303

row,Sequence,PBM E-score
1,CGGTTTCA,0.452
2,CACATAGA,-0.0651
3,CAAACTAC,0.0311
4,CCAGATCC,-0.149
5,ATTTTTTA,0.331
6,GCCCACCA,-0.0497
7,AATGATAA,0.263
8,GGACAGAA,0.136
9,GAACAACC,0.00021
10,TAATTGAA,0.0688
11,AACGTCAG,-0.155
12,AAAGTACC,-0.0428
13,GTTAAAAC,0.174
14,ACGATTGA,0.158
15,AGAAACAT,0.32
16,CAGAATAC,0.0945
17,TAGCGAAA,0.118
18,AAGAAAAT,0.254
19,AGAAATAA,0.207
20,GGTTACAA,0.284
21,ACAGCCAG,-0.178
22,AACAAGTA,0.00602
23,GGTTTGAA,0.297
24,GACTCTGC,-0.0845
25,AAAACGTC,0.134

row,Sequence,PBM E-score
1,CATGGTGG,-0.0711
2,ATCGTCGG,0.00187
3,CAGGTCCC,-0.104
4,ATTTTCAA,0.193
5,AGCCAGAC,-0.132
6,CAGACCCG,0.0234
7,CCAGGAGA,-0.24
8,CGTCGCTC,-0.115
9,GCCTAAAA,-0.0428
10,GATAAACA,0.096
11,AAAATTTT,0.311
12,AGAAAGTA,0.138
13,GAAACGGA,0.343
14,TTTCAAAA,0.343
15,CCCGAAAG,0.00951
16,ATTGGGAA,0.0116
17,GATGAGTA,0.0183
18,GGCCCGAC,0.15
19,CATATAAA,0.0963
20,GGCAATAC,0.0406
21,AAGACCTA,-0.0739
22,CTCCTCAG,-0.11
23,GCCCCGAC,-0.135
24,CTTTGAAC,0.0927
25,GAGAGAAC,-0.0294

row,Sequence,PBM E-score
1,ACCTCCAC,-0.0491
2,AGATGAAA,0.39
3,CAATATAG,0.117
4,ACTTTGAC,-0.101
5,AACTTTAT,0.165
6,CGCCATAA,-0.108
7,CAACCTAA,0.0543
8,AAAAAGCG,0.317
9,TCATTTCA,0.242
10,GGCGCTCA,-0.066
11,AGATGTGC,-0.154
12,TATCTTCA,0.15
13,AAACGTGA,0.312
14,AAACGCTA,0.112
15,ATAGAGCC,-0.0936
16,GAATTAAC,0.00892
17,GCCCCGCA,-0.112
18,AAAAAATA,0.267
19,ATTTTCCG,0.318
20,CAAATTAA,0.203
21,AATTGAAA,0.412
22,CTTGAACC,-0.0679
23,TCCGCCCA,-0.107
24,GTGTTTCA,0.489
25,CAAGTTTC,0.254

row,Sequence,PBM E-score
1,GTGTTCGA,0.0597
2,TCCCAGAA,-0.0433
3,ATTGTTTC,0.356
4,ATGTCTAA,0.0254
5,AATAAACG,0.0508
6,ATTATCCC,0.0652
7,CAATATGA,0.0995
8,TAAGCTCA,-0.18
9,AATTAAAT,0.156
10,AACAACGC,0.111
11,ACGCTGCG,-0.0283
12,ATGTTTGG,0.151
13,CAAAATTG,0.0598
14,TTGGAAAA,0.177
15,GTTTTTGA,0.236
16,AAAGATAC,0.0821
17,AGACGCGG,0.0721
18,TAGTGATA,-0.126
19,AACAATAG,0.0913
20,ATGCTCCA,0.0506
21,GTGGGGTA,0.302
22,ACTTTCAC,0.139
23,ATTTTTTG,0.222
24,AAAACAGC,0.127
25,ATATAAAT,0.279

row,Sequence,PBM E-score
1,CTGTTTAA,0.22
2,GCATTAAA,0.111
3,GCGTTTGA,0.0907
4,GACTCCCC,-0.26
5,GAAATTAA,0.294
6,CCGCCCGG,-0.0452
7,ACGCTCGG,-0.0861
8,ACCAAAAC,0.235
9,ACGTGAAC,-0.226
10,AATTAAGT,0.118
11,GGGTAAAA,0.295
12,ACGACTAT,-0.0677
13,AAACACGC,0.288
14,CAGACTTC,-0.0901
15,CGGTAGAA,-0.142
16,AAACACTA,0.273
17,GGTTTCGA,0.193
18,AGAGTAGA,-0.0237
19,AAACACAG,0.118
20,ATCTTATA,0.0647
21,CTTTCAGA,0.211
22,ACTTTTAG,0.101
23,ACCTCCCC,0.161
24,AGCGGGGA,0.111
25,GTTCACCA,-0.0697

row,Sequence,PBM E-score
1,AAGTCACC,-0.0787
2,AAAACATG,0.324
3,ACCCCACT,0.0311
4,CAAAGTCG,0.0234
5,CCTAGACG,-0.134
6,AAGAAATC,-0.0981
7,ACCGCACC,0.0603
8,AAAACCTC,0.207
9,GAATGAAC,0.016
10,CTGGGGTA,-0.145
11,CCCCCTCC,-0.121
12,AGATGTGA,0.262
13,GTATCAAC,0.122
14,ACCAAAAT,0.254
15,ACATACAT,0.263
16,CCCCACCC,0.361
17,AGTGCAAA,0.101
18,TGCCTGAA,-0.0642
19,ATGAATGA,0.192
20,TACAACTA,0.268
21,GAAACCAA,0.355
22,AAAAAGAT,0.271
23,CCTCGCAA,0.18
24,AAGCAGTG,0.0293
25,ATTGTTTA,0.0651

row,Sequence,PBM E-score
1,CGCTGGTA,-0.118
2,CACACCCG,0.0642
3,AAAAGAAT,0.266
4,AATTTTAA,0.318
5,TAGAGAAA,0.0197
6,CCGCTAAG,0.109
7,GTCCACCA,-0.342
8,GGGTGGAC,-0.226
9,CGTGATCA,-0.00817
10,ATGTATCC,0.0246
11,GAATCTGA,-0.0846
12,CTTTTCAA,0.221
13,CTTATGAA,0.204
14,ACGCAGGG,-0.0649
15,CTTCTAAC,-0.0172
16,GAAAACAA,0.197
17,ATGTTTTC,0.172
18,CACCGCCC,0.27
19,GAATTGAA,0.278
